# Reference: article PMC7819943, “Rice protein-binding microarrays: a tool to detect cis-acting elements near promoter regions in rice”
# The full ranking holds about 39,000 sequences; the median of “fluorescence intensity (a.u.)” is about 4,300, and the highest 2% start at about 39,000. The entries come from a sample that favours the highest values as a whole.
# Target: T1, OsSMF1 (Oryza sativa, UniProt Q6ZLB0 1-436)
# T1 sequence: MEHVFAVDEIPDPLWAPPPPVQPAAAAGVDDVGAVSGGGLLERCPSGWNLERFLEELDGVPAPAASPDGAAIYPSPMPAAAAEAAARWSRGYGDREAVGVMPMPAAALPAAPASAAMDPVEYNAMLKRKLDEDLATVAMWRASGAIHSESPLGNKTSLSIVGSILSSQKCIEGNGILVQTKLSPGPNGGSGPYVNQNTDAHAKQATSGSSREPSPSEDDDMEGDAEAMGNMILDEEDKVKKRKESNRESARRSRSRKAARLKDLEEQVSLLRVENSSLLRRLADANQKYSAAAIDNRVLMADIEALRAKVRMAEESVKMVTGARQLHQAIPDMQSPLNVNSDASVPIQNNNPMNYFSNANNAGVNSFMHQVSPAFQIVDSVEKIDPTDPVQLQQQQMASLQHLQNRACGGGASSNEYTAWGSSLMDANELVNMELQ
# Assay: protein-binding microarray (RPBM); PBS, 2% BSA, 51.3 ng/ul salmon testes DNA, 50 uM zinc acetate, 200 nM TF, 25 C, 1 h; high values mean tight binding
# Settings: protein: recombinant; tags: N-terminal polyhistidine and DsRed monomer fusion (pET32a); chain copies: 2; label: CyDye5-dUTP incorporated in the synthesized complementary strand; 3' TTTTT single-stranded linker to array surface; dsDNA, one strand shown
# Procedure, shortened: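 Binding signal is reported as fluorescence intensity per feature (arbitrary units) from an Axon 4000B scanner. Incubation used 200 nM of each Ni–NTA-purified, N-terminally polyhistidine- and DsRed-fused transcription factor from E. coli BL21-CodonPlus on a double-stranded custom Agilent array for 1 h at 25 °C, with 50 µM zinc acetate in the buffer, followed by washing.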
row,Sequence,binding signal
1,TGGGCCGTGATTGAGGCCTATATATACGTGGCCTGACAAACGGAGTCACCTAGTGCAG,4000 fluorescence intensity (a.u.)
2,ATCCACGTGGCAATGTATTAATCCAGTCAGCAACATCTCACGGAGTCACCTAGTGCAG,12400 fluorescence intensity (a.u.)
3,AAGTCCGATTCGTGAGTCACAGATGTTGACTCGCCGAAAACGGAGTCACCTAGTGCAG,5350 fluorescence intensity (a.u.)
4,TGTGACCCATTCTAATACAATAAATCTGGACATGTGTACTCGGAGTCACCTAGTGCAG,3630 fluorescence intensity (a.u.)
5,GGGCTTGCCCATTACGCGTTGCTATAGACGCCCTTTCATTCGGAGTCACCTAGTGCAG,41600 fluorescence intensity (a.u.)
6,TAGTACCTTTACTTTTCAGTTTTCACCCCATGTGGCATACCGGAGTCACCTAGTGCAG,3620 fluorescence intensity (a.u.)
7,GCCGCCCGCGCGCGACCGCGTGACGTCGCAGCCGCACCGACGGAGTCACCTAGTGCAG,6080 fluorescence intensity (a.u.)
8,AATCTCACCCATCCACGTGTCCCCAGATCTCATCCCCATCCGGAGTCACCTAGTGCAG,18700 fluorescence intensity (a.u.)
9,TATATTTCATTAATATAAATAAAATTAAAATGTTACTTAACGGAGTCACCTAGTGCAG,25600 fluorescence intensity (a.u.)
10,CCGGATATGTTCTCGTAGTTTATATACGTTCATGATGACACGGAGTCACCTAGTGCAG,3450 fluorescence intensity (a.u.)
11,AGAAAAGAAAACGCGGCAATAAACAATGACACGGCCTGTCCGGAGTCACCTAGTGCAG,4200 fluorescence intensity (a.u.)
12,CCGGAGCCAGTAGTAGCGTTGAGTCGTTGTCGCGAGATGGCGGAGTCACCTAGTGCAG,3260 fluorescence intensity (a.u.)
13,TGAACCGGCCGGTTTTCATGTGAACCGTGAACCGTAATAACGGAGTCACCTAGTGCAG,3240 fluorescence intensity (a.u.)
14,GACTTGCGGCCACGGAGTCAGGGCCGTGCACGTGGAGGTACGGAGTCACCTAGTGCAG,4910 fluorescence intensity (a.u.)
15,GAGGGTTTTAATTACTCACTGACATGTAGGGTCACGGGGTCGGAGTCACCTAGTGCAG,4390 fluorescence intensity (a.u.)
16,AAAGCCGCACACGTGTTTCCCGCGACCGCGCCACGTCACCCGGAGTCACCTAGTGCAG,46700 fluorescence intensity (a.u.)
17,GCGCATTGGCGAGGACTGCGACTATCTGGGAAGCGTGAAGCGGAGTCACCTAGTGCAG,51500 fluorescence intensity (a.u.)
18,GGGGTTAGTCGCCGGAGGTGTGGCGTGTCGACACGTACGCCGGAGTCACCTAGTGCAG,8720 fluorescence intensity (a.u.)
19,TGGATCCGGCCCTGCATGTCCGTCCTCGCCGGTGGGCGCTCGGAGTCACCTAGTGCAG,41400 fluorescence intensity (a.u.)
20,GACGGGCGGCGGTGGGGCTGACGCGGGCGACGGAGGGGCTCGGAGTCACCTAGTGCAG,6720 fluorescence intensity (a.u.)
21,CCGGGAAGGGAGAGGGAGAGAGGAGTCGGGGCGAGAAGTGCGGAGTCACCTAGTGCAG,3500 fluorescence intensity (a.u.)

row,Sequence,binding signal
1,AATATACAACACTATATTATTAATGCAGTCCAATCGATATCGGAGTCACCTAGTGCAG,37000 fluorescence intensity (a.u.)
2,GCGAGCAGTCGATGTCCTCGATGACGATGATGGACTTGCTCGGAGTCACCTAGTGCAG,4140 fluorescence intensity (a.u.)
3,TTCTGATTAGGCTGCCACATTGGCGGCACGTGTGATAGCTCGGAGTCACCTAGTGCAG,45900 fluorescence intensity (a.u.)
4,TTGTCCATCAATGGAGATGATGATGCCATGATCAAATGATCGGAGTCACCTAGTGCAG,3370 fluorescence intensity (a.u.)
5,TAGAGAGCGGTTTTGCTGACGTGGCGTATACGTGACGGTACGGAGTCACCTAGTGCAG,33100 fluorescence intensity (a.u.)
6,AAGAGGATGGCTGGGAGGATGACATGTGGAGCCCACATGGCGGAGTCACCTAGTGCAG,4450 fluorescence intensity (a.u.)
7,ACATGGGGAAAACCAGGGACTAAAACTGTAATCAAACAGTCGGAGTCACCTAGTGCAG,29500 fluorescence intensity (a.u.)
8,TGGCCCATCAGAGTCAGAGCCGCCGCCGACTCCAGATTCCCGGAGTCACCTAGTGCAG,3220 fluorescence intensity (a.u.)
9,ACGGGCACGACGACCGTCGTGCTCACGGCCGCCGACGTCGCGGAGTCACCTAGTGCAG,4140 fluorescence intensity (a.u.)
10,AAATTTTAATACGTGTAGCATTGCTCCCGGTAATGTATTTCGGAGTCACCTAGTGCAG,3700 fluorescence intensity (a.u.)
11,CCACACAGCGATAATCGAGCGGATTGGACCAAAGTACGAGCGGAGTCACCTAGTGCAG,38200 fluorescence intensity (a.u.)
12,CTACCAGACCCGTGGGCCGGCTCTGCCTCGCCTAATCCAGCGGAGTCACCTAGTGCAG,47000 fluorescence intensity (a.u.)
13,CGCGAAAGGCGTGAAACCAGTGCACGCATCACCCATCTCGCGGAGTCACCTAGTGCAG,3400 fluorescence intensity (a.u.)
14,TGGGTGTAATTGTTTCCTCGATTTCGCTGGCATGTACTTTCGGAGTCACCTAGTGCAG,3780 fluorescence intensity (a.u.)
15,TTCGCGCGCCACCTCCTCGCGCTCGCCTGCTTCTTCTCCCCGGAGTCACCTAGTGCAG,3380 fluorescence intensity (a.u.)
16,GCAGAGTTCAGAATTTGTTCAGTTTAGGTGCTTCTGTAATCGGAGTCACCTAGTGCAG,55600 fluorescence intensity (a.u.)
17,CCTCCATCTATGTCCTGCTGTCCAACATCTACGCGGATGCCGGAGTCACCTAGTGCAG,3820 fluorescence intensity (a.u.)
18,CCTAACCGCCCAGCAGAGGCAAAGTGTGGTCGAAACCTAGCGGAGTCACCTAGTGCAG,49500 fluorescence intensity (a.u.)
19,TCGAGCCGGTAGATGTCTCAGCTAGTGCTTTATCTGTTCGCGGAGTCACCTAGTGCAG,3180 fluorescence intensity (a.u.)
20,AGTTGATAAATTTCAGAAAATTTTGATGACAAAGCAAAGCCGGAGTCACCTAGTGCAG,5580 fluorescence intensity (a.u.)
21,CTTGGCCGTGGCCGCTGACATGGCATCACCTCATCCGCAACGGAGTCACCTAGTGCAG,4320 fluorescence intensity (a.u.)
